# Only some compounds are listed: those with a hit (about 1% of all), similar ones and a draw of the others.
# TRPML1 inh: human mucolipin-1 channel inhibition; TRPML1-inducible cells, Ca2+ dye fluorescence, FDSS; active compounds read low; inhibition of EC80 agonist-evoked calcium signal; activity change, negative = inhibition, % (no concentration beside the values); actives 0.02% (n = 390,000); in the data active = activity change below about -50%; inconclusive = between about -30% and that limit;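 note: stimulus is agonist 54-4 at its EC80 concentration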
#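 Calcium fluorescence in TRPML1-DL cells induced overnight with Tet: a 110 s read after compound pin addition, then a 110 s antagonist read after challenge with 54-4 at 4 uM final (EC80).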
# Glioma ERSR ind: induces the endoplasmic reticulum stress response in human glioma cells | U87-MG GRP78 promoter luciferase reporter, 16 h | Potency, µM, actives largely listed as activators | actives 0.02% (n = 420,000); active = well fitted activation curve with a large enough effect; inconclusive = small, poorly fitted or top-dose-only effect; inactive = no such curve, though single readings can be large or run the other way; note: series mostly up to about 76 µM; nearly all actives have a fitted effect of over 35% in size
#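 Stably transfected U87-MG human glioma cells carrying a GRP78-based luminescent sensor were seeded at 1000 cells/well, pin-dosed with compounds and incubated 16 h. Luciferase reagent was then added, and end-point luminescence was read after 10 min at room temperature.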
# hERG WT inh: KCNH2 (human, wildtype) channel inhibition. Q12809. AID 720551. actives 0.37% (n = 340,000). activity change, % at 1.84 µM. U2OS, BacMam KCNH2, thallium flux FluxOr; active compounds read low;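 active = maximum activity change below -70%; inconclusive = maximum activity change between -70% and -50%; inactive = maximum activity change above -50%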
#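 U2OS cells transduced with wild-type KCNH2 virus are loaded with FluxOr dye for 45 min, and thallium flux is measured in kinetic reads before and after stimulation buffer. Rate constants are normalized to DMSO controls.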
# KCNH2 3.1 block: inhibitors of human KCNH2 3.1 potassium channel isoform. actives 0.95% (n = 340,000). AID 720553. U2OS KCNH2 3.1, thallium flux FluxOr; active compounds read low. activity change, % (tested at about 1.8 µM);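 active = maximum activity change below -70%; inconclusive = maximum activity change from -70% to -50%; inactive = maximum activity change above -50%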;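 note: thallium influx rate constant from kinetic fluorescence after stimulation buffer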
#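 Thallium flux via FluxOr fluorescence (Red40 quencher, 45 min loading) in U2OS cells virally expressing the KCNH2 3.1 isoform (1.77 x 10^8 /mL virus, overnight at 37 C). Rate constants from 2-min kinetic reads post-stimulation, normalised to positive and negative controls.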
# PTAP TSG101 blk: blocks PTAP/TSG101 interaction to inhibit HIV-1 budding. Potency, µM (series often up to 115 µM), most hits filed as inhibitors. Q99816. AID 493005. Fluorescence polarization, FITC-PTAP peptide / Tsg101 binding. 340,000 tested, under 10 active; active = well fitted inhibition curve with a large enough effect in the main read-out, with a control signal flat, not every such curve was filed as active; inconclusive = small, poorly fitted or top-dose-only effect, or effect the other way, or a change in a side signal; inactive = no such curve, though single readings can be large or run the other way
#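 Fluorescence polarization binding of Tsg101 binding domain (10 uM final) to FITC-labeled PTAP peptide (50 nM final) in HEPES pH 7.5 buffer with NaCl, Tween 20, EDTA, TCEP. Compounds added before peptide; binding 20 min at RT.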
# TRPML1 ag: agonists of human TRPML1 channel; TRPML1-expressing cells, Ca2+ dye fluorescence, FDSS; activation, % (no concentration beside the values); actives 0.12% (n = 410,000); in the data active = activation above about 50%; inconclusive = mostly about 30% to 49%
#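 Cells: TRPML1-DL, 1X Tet inducer, ~16 h at 37 degrees C/5% CO2. Dye: ABD Ca8 no-wash + quencher, 45-90 min RT. Read: 10 s baseline, compound add, 110 s agonist phase; 54-4 EC80 (4uM final), 110 s antagonist phase.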
# A number is an active result; n = inactive; u = inconclusive; x = not tested or not shown.
SMILES,TRPML1 inh,Glioma ERSR ind,hERG WT inh,KCNH2 3.1 block,PTAP TSG101 blk,TRPML1 ag
CC12C=CC(=O)C=C1CCC1C2C(O)CC2(C)C1CCC2(O)C(=O)COC(=O)CCC(=O)O (stereo not drawn),x,n,x,x,x,x
COCCNC(=O)c1cn(C2CCN(C3CCCC3)CC2)nn1,x,n,x,x,x,x
O=C(COC(=O)c1ccc(Cl)c(S(=O)(=O)N2CCOCC2)c1)Nc1ccc2[nH]c(=O)[nH]c2c1,n,n,n,n,n,n
CC(C)CCC(CCNCc1ccccn1)c1ccc2c(c1)OCO2 (stereo not drawn),n,n,u,-95,n,n
COc1ccccc1C(=O)N[C@@H]1c2ccccc2C2(CCN(Cc3ccc(C)o3)CC2)[C@H]1O,x,n,x,x,x,x
Cc1ccc(Cn2cc(S(=O)(=O)c3ccc(Cl)cc3)c(=O)c3cc(F)ccc32)cc1,n,n,n,n,n,n
COc1ccc(Cn2nnnc2C(c2ccccn2)N2CCN(c3cc(Cl)ccc3C)CC2)cc1 (stereo not drawn),n,n,n,n,n,74
O=C(NCCS(=O)(=O)c1ccc(Cl)cc1)c1ccc(F)cc1,n,n,n,n,n,n
COC(=O)Cn1ccc(N(C)C)c(C#N)c1=O,n,n,n,n,n,n
O=C(CC1S/C(=N\S(=O)(=O)c2ccccc2)N(c2ccccc2)C1=O)Nc1ccc(F)cc1 (stereo not drawn),n,n,n,-80.3,n,n
CO/N=C(/C(=O)N[C@@H]1C(=O)N2C(C(=O)OC(C)OC(C)=O)=C(COC(N)=O)CS[C@H]12)c1ccco1 (stereo partly drawn),x,n,x,x,x,x
CN(C)CCCNC(=O)/C(=C\c1ccc(-c2ccc(Br)cc2)o1)NC(=O)c1ccccc1,n,n,n,-117,n,n
Cc1ccc(C)c(N(C(=O)CNC(=O)c2ccco2)C(C(=O)NCC2CCCO2)c2ccccc2)c1 (stereo not drawn),n,n,n,-75,n,n
CC(C)CCc1noc(CN(CC2CCC2)CC2CCCO2)n1 (stereo not drawn),x,n,n,-72,n,x
N#Cc1cccc(NC(=O)CSc2ccc3c4c(cccc24)C(=O)c2ccccc2-3)c1,n,n,-100,-78,u,80
COc1cc(Nc2nc3ccccc3nc2NS(=O)(=O)c2ccc([N+](=O)[O-])cc2)cc(OC)c1OC,u,n,n,n,n,119
Cc1ccc(-c2nnn(CC(=O)N(CC(=O)NC3CCCC3)c3cccc(F)c3)n2)o1,n,n,n,n,n,n
CCCCN1CCc2c(c3ccccc3n2Cc2ccccc2)C1,n,n,u,-94.0,n,n
CC(=O)c1ccccc1-c1ccc2c(c1)CC(CNC(=O)c1ccnc(Cl)c1)O2 (stereo not drawn),x,n,x,x,x,x
Cc1ccc(S(=O)(=O)N2CCN(C(=O)COC(=O)c3ccc(Cl)nc3)CC2)c(C)c1,n,n,-162,n,n,n
O=C(COC(=O)c1ccc(Cl)c(S(=O)(=O)N2CCN(c3ccc(F)cc3)CC2)c1)Nc1cccc(Cl)c1,n,n,n,-82.2,n,n
CC(C)(C)c1ccc(S(=O)(=O)N2C=CC(C(F)(F)F)=NCC2)cc1,n,n,n,n,n,n
COc1cccc(CNc2ncnc3sc(C(=O)N4CC5CCC4C5)c(C)c23)c1OC (stereo not drawn),x,n,x,x,x,x
CC12CN3CC(C)(CN(C1)C3c1ccccc1F)C2 (stereo not drawn),n,n,n,-99,n,n
CCC(=O)Nc1cccc(-c2nnc(SCC(=O)NCc3ccco3)n2C)c1,n,n,n,n,n,n
SMILES,TRPML1 inh,Glioma ERSR ind,hERG WT inh,KCNH2 3.1 block,PTAP TSG101 blk,TRPML1 ag
CCCCOc1ccc(C2C(=O)N(C3CCCCC3)CC(=O)N2CCCC)cc1 (stereo not drawn),n,n,x,x,x,n
Cc1nn(-c2ccc(F)cc2)c(C)c1CNC(=O)c1ccc(-n2cc(NC(=O)c3ccoc3)cn2)cc1,x,n,x,x,x,x
CN(CCCNC(=O)c1cc2c(Cl)nc3ccccc3c2s1)Cc1ccccc1,n,n,-307,x,n,n
CCCCn1c(N)c(N(CC)C(=O)CCNC(=O)NC23CC4CC(CC(C4)C2)C3)c(=O)[nH]c1=O,n,n,n,-71,n,n
CC(C)C(NC(=O)c1ccoc1)c1nnc2n1CCN(Cc1ccc3c(c1)Cc1ccccc1-3)CC2 (stereo not drawn),x,n,x,x,x,x
CCn1c(-c2ccccc2F)nc2cc(NC(C)=O)cc(C(=O)NCC3CCOCC3)c21,x,n,x,x,x,x
CC(C)(C)n1ncc2c(=O)n(Cc3cc(Cl)ccc3Cl)cnc21,n,n,x,x,x,n
C=CCN=c1scc(-c2ccc3c(c2)NC(=O)CO3)n1/N=C(\C)c1ccccn1,n,n,n,-95,n,n
COc1cccc(Cc2nc3cccnc3n2C2CCN(C(=O)c3n[nH]c4c3CCCC4)CC2)c1,x,n,x,x,x,x
CCOc1ccc(NC(=O)CN2CCN(CC(=O)Nc3ccc4c(c3)OCO4)CC2)cc1,n,n,-120,-106,n,n
CCOC(=O)C1(Cc2ccccc2C)CCCN(C(=O)CCC(=O)OC)C1 (stereo not drawn),n,n,n,n,n,n
CSc1ccc(CN2CCCC(CO)(Cc3ccccc3)C2)cc1 (stereo not drawn),n,n,n,u,n,n
c1ccc(C[C@H]2CN=C(Nc3ccccc3)N2CCCC2CCCC2)cc1,n,n,-93,-96,n,n
O=c1c(S(=O)(=O)c2ccc(Cl)cc2)cn(Cc2cccc(F)c2)c2ccc(F)cc12,n,n,u,-82,n,n
O=c1cc(CN2CCN(Cc3ccccc3)CC2)c2ccc(O)cc2o1,n,n,u,-84.7,n,n
Cc1cc(C(=O)NCC2CCC3(CCN(Cc4ccc(-c5ccccc5)cc4)CC3)O2)n(C)n1 (stereo not drawn),x,n,x,x,x,x
CCCc1cnc(NCCNCC(O)COc2ccc(Cl)c(Cl)c2)nc1 (stereo not drawn),n,n,n,-98,n,n
O=[N+]([O-])c1ccc(NC(c2ccccc2)c2ccc3cccnc3c2O)cc1 (stereo not drawn),n,n,n,-71,n,n
CCCCCCC[n+]1ccc(/C=C/c2c[nH]c3ccccc23)cc1,x,n,x,x,x,63
